Data published in PubChem BioAssay AID1159580 (chemical genetic matrix, 2015).
About 2,000 (36%) of roughly 5,500 compounds were called active. Inconclusive results (about 18%) are left out. Cut-off read from the data, not from the text of the source: active = normalized growth mostly below about 0.91 (no sharp cut-off); inconclusive = no clear call, values can overlap the other calls; inactive = mostly above about 0.92. Some of the results follow.

Test: chemical genetic growth profiling, strain panel (AID 1159580);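 note: tested at 20 µM; growth read once vehicle control cultures reached saturation at 30 °C; 1 = growth at the plate median or of vehicle wells; lower values mean less growth of the strain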
Conditions: S. cerevisiae deletion strains, growth OD

Measured: normalized growth

CN(C)c1ccc(C(=C2C=CC(=[N+](C)C)C=C2)c2ccc(N(C)C)cc2)cc1
inactive: locus YLR039C, strain RIC1, stronger effect = lower value 0.713 | locus YLR262C, strain YPT6, stronger effect = lower value 0.753 | locus YLR357W, strain rsc2, stronger effect = lower value 1.04 | locus YOL012C, strain htz1 1.5
active: locus YJR043C, strain POL32, stronger effect = lower value 0.373 | locus YJR066W, strain TOR1, stronger effect = lower value 0.0572 | locus YKL009W, strain mrt4, stronger effect = lower value 0.538 | locus YKL068W, stronger effect = lower value 0.431 | locus YKL085W, strain MDH1 (second series), stronger effect = lower value 0.429 | locus YKL085W, strain MDH1, stronger effect = lower value 0.429 | locus YKL160W, strain elf1, stronger effect = lower value 0.44 | locus YKR001C, strain vps1, stronger effect = lower value 0.514 | locus YKR026C, strain gcn3, stronger effect = lower value 0.573 | locus YKR091W, strain srl3, stronger effect = lower value 0.536 | locus YLL001W, strain dnm1, stronger effect = lower value 0.605 | locus YLL026W, stronger effect = lower value 0.536 | locus YLL041C, strain sdh2, stronger effect = lower value 0.468 | locus YLR027C, strain aat2, stronger effect = lower value 0.449 | locus YLR058C, strain SHM2, stronger effect = lower value 0.364 | locus YLR102C, strain apc9, stronger effect = lower value 0.449 | locus YLR113W, strain HOG1, stronger effect = lower value 1.5 [resistant] | locus YLR221C, strain rsa3, stronger effect = lower value 0.457 | locus YLR258W, strain gsy2, stronger effect = lower value 0.527 | locus YLR262C, strain YPT6 (second series), stronger effect = lower value 0.65 | locus YLR268W, strain sec22, stronger effect = lower value 0.553 | locus YLR320W, strain mms22, stronger effect = lower value 0.558 | locus YLR330W, strain CHS5, stronger effect = lower value 0.355 | locus YLR342W, strain FKS1 (second series), stronger effect = lower value 0.388 | locus YLR342W, strain FKS1, stronger effect = lower value 0.499 | locus YLR370C, strain arc18, stronger effect = lower value 0.564 | locus YLR371W, strain rom2, stronger effect = lower value 0.489 | locus YLR384C, strain iki3, stronger effect = lower value 0.486 | locus YLR418C, strain cdc73, stronger effect = lower value 0.769 | locus YML016C, strain PPZ1, stronger effect = lower value 0.345 | locus YML032C, strain rad52, stronger effect = lower value 0.583 | locus YML120C, strain ndi1, stronger effect = lower value 0.554 | locus YML124C, strain tub3, stronger effect = lower value 0.48 | locus YMR058W, strain fet3, stronger effect = lower value 0.59 | locus YMR078C, strain ctf18, stronger effect = lower value 0.546 | locus YMR125W, strain sto1, stronger effect = lower value 0.617 | locus YMR129W, stronger effect = lower value 0.505 | locus YMR205C, strain PFK2, stronger effect = lower value 0.688 | locus YMR223W, strain ubp8, stronger effect = lower value 0.524 | locus YMR231W, strain pep5, stronger effect = lower value 0.558 | locus YMR307W, strain GAS1, stronger effect = lower value 0.562 | locus YNL067W, strain RPL9B, stronger effect = lower value 0.315 | locus YNL071W, strain lat1, stronger effect = lower value 0.573 | locus YNL183C, strain NPR1, stronger effect = lower value -0.00369 | locus YNL209W, strain ssb2, stronger effect = lower value 0.435 | locus YNL233W, strain BNI4, stronger effect = lower value 0.338 | locus YNL248C, strain rpa49, stronger effect = lower value 0.6 | locus YNL250W, strain rad50, stronger effect = lower value 0.597 | locus YNL271C, strain bni1, stronger effect = lower value 0.458 | locus YNL298W, strain CLA4, stronger effect = lower value 0.511 | locus YNL307C, strain MCK1, stronger effect = lower value 0.521 | locus YNL322C, strain KRE1 (second series), stronger effect = lower value 0.626 | locus YNL322C, strain KRE1, stronger effect = lower value 0.318 | locus YNR049C, strain mso1, stronger effect = lower value 0.547 | locus YNR052C, strain pop2, stronger effect = lower value 0.497 | locus YOL147C, strain pex11, stronger effect = lower value 0.501 | locus YOR001W, strain rrp6, stronger effect = lower value 0.55 | locus YOR061W, strain CKA2, stronger effect = lower value 0.335 | locus YOR069W, strain VPS5, stronger effect = lower value 0.33 | locus YOR070C, strain gyp1, stronger effect = lower value 0.466 | locus YOR080W, strain dia2, stronger effect = lower value 0.569 | locus YOR083W, strain WHI5, stronger effect = lower value 0.547 | locus YOR106W, strain vam3, stronger effect = lower value 0.505 | locus YOR136W, strain idh2, stronger effect = lower value 0.549 | locus YOR144C, strain elg1, stronger effect = lower value 0.483 | locus YOR184W, strain ser1, stronger effect = lower value 0.604 | locus YOR231W, strain MKK1, stronger effect = lower value 1.28 [resistant] | locus YOR265W, strain rbl2, stronger effect = lower value 0.469 | locus YOR270C, strain vph1, stronger effect = lower value 0.762 | locus YOR290C, strain snf2, stronger effect = lower value 0.636 | locus YOR316C, strain cot1, stronger effect = lower value 0.454 | locus YPL051W, strain arl3, stronger effect = lower value 0.488 | locus YPL055C, strain LGE1, stronger effect = lower value 0.408 | locus YPL078C, strain atp4, stronger effect = lower value 0.643 | locus YPL106C, strain sse1, stronger effect = lower value 0.77 | locus YPL240C, strain hsp82, stronger effect = lower value 0.466 | locus YPL241C, strain CIN2, stronger effect = lower value 0.316 | locus YPL256C, strain CLN2, stronger effect = lower value 1.48 [resistant] | locus YPR119W, strain clb2, stronger effect = lower value 0.472 | locus YPR141C, strain kar3, stronger effect = lower value 0.559 | locus YPR163C, strain tif3, stronger effect = lower value 0.517 | locus YPR167C, strain met16, stronger effect = lower value 0.49 | strain wtn01, stronger effect = lower value 0.535
